From PubChem BioAssay AID1159580 (chemical genetic matrix, 2015)
Values joined by “and” are separate entries in the source; they are usually repeats but may differ in a detail not shown here. Identical values can stand only once. The whole screen tested about 5,500 compounds, of which about 2,000 (36%) were called active. Inconclusive results (about 18%) are left out. Rule as the data show it: active = normalized growth mostly below about 0.91 (no sharp cut-off); inconclusive = no clear call, values can overlap the other calls; inactive = mostly above about 0.92. The list shows a part of the results. A structure can be active in one record and inactive in another.

Assay: chemical genetic growth profiling, strain panel (AID 1159580);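 also: tested at 20 µM; growth read once vehicle control cultures reached saturation at 30 °C; 1 = growth at the plate median or of vehicle wells; lower values mean less growth of the strain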
Settings: growth OD

Measured: normalized growth

CN1CCN(CCCN2c3ccccc3Sc3ccc(Cl)cc32)CC1
active: S. cerevisiae deletion strains, locus YKL190W, strain CNB1, stronger effect = lower value 0.124 | S. cerevisiae deletion strains, locus YKR001C, strain vps1, stronger effect = lower value 0.0709 | S. cerevisiae deletion strains, locus YLL026W, stronger effect = lower value 0.898 | S. cerevisiae deletion strains, locus YLR027C, strain aat2, stronger effect = lower value 0.843 | S. cerevisiae deletion strains, locus YLR221C, strain rsa3, stronger effect = lower value 0.885 | S. cerevisiae deletion strains, locus YLR320W, strain mms22, stronger effect = lower value 0.866 | S. cerevisiae deletion strains, locus YLR330W, strain CHS5, stronger effect = lower value 0.892 | S. cerevisiae deletion strains, locus YLR342W, strain FKS1 (second series), stronger effect = lower value 0.405 | S. cerevisiae deletion strains, locus YLR342W, strain FKS1, stronger effect = lower value 0.523 | S. cerevisiae deletion strains, locus YLR418C, strain cdc73, stronger effect = lower value 0.25 | S. cerevisiae deletion strains, locus YML120C, strain ndi1, stronger effect = lower value 0.823 | S. cerevisiae deletion strains, locus YMR058W, strain fet3, stronger effect = lower value 0.742 | S. cerevisiae deletion strains, locus YMR125W, strain sto1, stronger effect = lower value 0.869 | S. cerevisiae deletion strains, locus YMR223W, strain ubp8, stronger effect = lower value 0.784 | S. cerevisiae deletion strains, locus YMR231W, strain pep5, stronger effect = lower value 0.0744 | S. cerevisiae deletion strains, locus YMR263W, strain SAP30, stronger effect = lower value 0.717 | S. cerevisiae deletion strains, locus YNL067W, strain RPL9B, stronger effect = lower value 0.724 | S. cerevisiae deletion strains, locus YNL209W, strain ssb2, stronger effect = lower value 0.652 | S. cerevisiae deletion strains, locus YNL233W, strain BNI4, stronger effect = lower value 0.635 | S. cerevisiae deletion strains, locus YNL307C, strain MCK1, stronger effect = lower value 0.777 | S. cerevisiae deletion strains, locus YNL322C, strain KRE1, stronger effect = lower value 0.0727 | S. cerevisiae deletion strains, locus YNR052C, strain pop2, stronger effect = lower value 0.732 | S. cerevisiae deletion strains, locus YOL006C, strain TOP1, stronger effect = lower value 0.427 | S. cerevisiae deletion strains, locus YOR001W, strain rrp6, stronger effect = lower value 0.864 | S. cerevisiae deletion strains, locus YOR070C, strain gyp1, stronger effect = lower value 0.347 | S. cerevisiae deletion strains, locus YOR083W, strain WHI5 (second series), stronger effect = lower value 0.652 | S. cerevisiae deletion strains, locus YOR083W, strain WHI5, stronger effect = lower value 0.669 | S. cerevisiae deletion strains, locus YOR106W, strain vam3, stronger effect = lower value 0.161 | S. cerevisiae deletion strains, locus YOR184W, strain ser1, stronger effect = lower value 0.248 | S. cerevisiae deletion strains, locus YOR265W, strain rbl2, stronger effect = lower value 0.91 | S. cerevisiae deletion strains, locus YOR270C, strain vph1, stronger effect = lower value 0.673 | S. cerevisiae deletion strains, locus YPL051W, strain arl3, stronger effect = lower value 0.778 | S. cerevisiae deletion strains, locus YPL241C, strain CIN2, stronger effect = lower value 0.484 | S. cerevisiae deletion strains, locus YPR163C, strain tif3, stronger effect = lower value 0.148 | S. cerevisiae deletion strains, strain wtn01, stronger effect = lower value 0.355 | S. cerevisiae strains, strain wild type, stronger effect = lower value 0.0575
0.101 (active) and 1.03 (inactive): S. cerevisiae deletion strains, locus YPL055C, strain LGE1, stronger effect = lower value
0.0843 (active) and 0.921 (inactive): S. cerevisiae deletion strains, locus YNL128W, strain TEP1, stronger effect = lower value
0.512 (active) and 0.943 (inactive): S. cerevisiae deletion strains, locus YNL153C, strain GIM3, stronger effect = lower value
0.151 (active) and 1.03 (inactive): S. cerevisiae deletion strains, locus YMR307W, strain GAS1, stronger effect = lower value
inactive: S. cerevisiae deletion strains, locus YKL009W, strain mrt4, stronger effect = lower value 0.936 | S. cerevisiae deletion strains, locus YKL068W, stronger effect = lower value 0.989 | S. cerevisiae deletion strains, locus YKL085W, strain MDH1 (second series), stronger effect = lower value 0.979 | S. cerevisiae deletion strains, locus YKL085W, strain MDH1, stronger effect = lower value 0.979 | S. cerevisiae deletion strains, locus YKL160W, strain elf1, stronger effect = lower value 0.974 | S. cerevisiae deletion strains, locus YKR026C, strain gcn3, stronger effect = lower value 0.976 | S. cerevisiae deletion strains, locus YKR091W, strain srl3, stronger effect = lower value 0.982 | S. cerevisiae deletion strains, locus YLL001W, strain dnm1, stronger effect = lower value 0.959 | S. cerevisiae deletion strains, locus YLL041C, strain sdh2, stronger effect = lower value 0.943 | S. cerevisiae deletion strains, locus YLR039C, strain RIC1, stronger effect = lower value 1.18 | S. cerevisiae deletion strains, locus YLR058C, strain SHM2, stronger effect = lower value 0.963 | S. cerevisiae deletion strains, locus YLR102C, strain apc9, stronger effect = lower value 1.01 | S. cerevisiae deletion strains, locus YLR113W, strain HOG1, stronger effect = lower value 0.966 | S. cerevisiae deletion strains, locus YLR258W, strain gsy2, stronger effect = lower value 0.943 | S. cerevisiae deletion strains, locus YLR262C, strain YPT6 (second series), stronger effect = lower value 1.06 | S. cerevisiae deletion strains, locus YLR262C, strain YPT6, stronger effect = lower value 0.689 | S. cerevisiae deletion strains, locus YLR268W, strain sec22, stronger effect = lower value 0.935 | S. cerevisiae deletion strains, locus YLR357W, strain rsc2, stronger effect = lower value 0.914 | S. cerevisiae deletion strains, locus YLR370C, strain arc18, stronger effect = lower value 0.953 | S. cerevisiae deletion strains, locus YLR371W, strain rom2, stronger effect = lower value 1.01 | S. cerevisiae deletion strains, locus YLR384C, strain iki3, stronger effect = lower value 0.987 | S. cerevisiae deletion strains, locus YML016C, strain PPZ1, stronger effect = lower value 0.986 | S. cerevisiae deletion strains, locus YML032C, strain rad52, stronger effect = lower value 0.909 | S. cerevisiae deletion strains, locus YML124C, strain tub3, stronger effect = lower value 0.997 | S. cerevisiae deletion strains, locus YMR078C, strain ctf18, stronger effect = lower value 1 | S. cerevisiae deletion strains, locus YMR129W, stronger effect = lower value 0.966 | S. cerevisiae deletion strains, locus YMR205C, strain PFK2, stronger effect = lower value 0.943 | S. cerevisiae deletion strains, locus YNL071W, strain lat1, stronger effect = lower value 0.918 | S. cerevisiae deletion strains, locus YNL175C, strain NOP13, stronger effect = lower value 0.983 | S. cerevisiae deletion strains, locus YNL183C, strain NPR1, stronger effect = lower value 0.987 | S. cerevisiae deletion strains, locus YNL197C, strain WHI3, stronger effect = lower value 0.975 | S. cerevisiae deletion strains, locus YNL224C, strain SQS1, stronger effect = lower value 1 | S. cerevisiae deletion strains, locus YNL248C, strain rpa49, stronger effect = lower value 0.913 | S. cerevisiae deletion strains, locus YNL250W, strain rad50, stronger effect = lower value 0.983 | S. cerevisiae deletion strains, locus YNL271C, strain bni1, stronger effect = lower value 0.994 | S. cerevisiae deletion strains, locus YNL298W, strain CLA4, stronger effect = lower value 0.937 | S. cerevisiae deletion strains, locus YNL322C, strain KRE1 (second series), stronger effect = lower value 0.995 | S. cerevisiae deletion strains, locus YNR049C, strain mso1, stronger effect = lower value 0.986 | S. cerevisiae deletion strains, locus YOL012C, strain htz1 0.226 | S. cerevisiae deletion strains, locus YOL147C, strain pex11, stronger effect = lower value 0.938 | S. cerevisiae deletion strains, locus YOR061W, strain CKA2, stronger effect = lower value 0.913 | S. cerevisiae deletion strains, locus YOR069W, strain VPS5, stronger effect = lower value 0.996 | S. cerevisiae deletion strains, locus YOR080W, strain dia2, stronger effect = lower value 1 | S. cerevisiae deletion strains, locus YOR136W, strain idh2, stronger effect = lower value 0.925 | S. cerevisiae deletion strains, locus YOR144C, strain elg1, stronger effect = lower value 1 | S. cerevisiae deletion strains, locus YOR231W, strain MKK1, stronger effect = lower value 0.968 | S. cerevisiae deletion strains, locus YOR290C, strain snf2, stronger effect = lower value 0.913 | S. cerevisiae deletion strains, locus YOR316C, strain cot1, stronger effect = lower value 1.01 | S. cerevisiae deletion strains, locus YPL078C, strain atp4, stronger effect = lower value 0.92 | S. cerevisiae deletion strains, locus YPL106C, strain sse1, stronger effect = lower value 0.999 | S. cerevisiae deletion strains, locus YPL240C, strain hsp82, stronger effect = lower value 0.983 | S. cerevisiae deletion strains, locus YPL256C, strain CLN2, stronger effect = lower value 0.978 | S. cerevisiae deletion strains, locus YPR119W, strain clb2, stronger effect = lower value 1.01 | S. cerevisiae deletion strains, locus YPR141C, strain kar3, stronger effect = lower value 0.999 | S. cerevisiae deletion strains, locus YPR167C, strain met16, stronger effect = lower value 0.979
